The values that follow come from PubChem BioAssay (NCATS).

Records with an inconclusive call do not appear. Unmarked numbers belong to inactive results. Activity calls are given as the source filed them. The call rests on the fitted dose curve; in most records, active means well fitted curve in the direction sought with a large enough effect; inconclusive means small, poorly fitted or top-dose-only effect, or another doubt; inactive means no such curve, though single readings can be large; an effect the other way counts as inactive or inconclusive.

A short description of test [1]: Quantitative highthroughput screen to assess conditional lethalithy of NOMO1 cells grown in RPMI1640 with untreated serum (RPMI+s) (AID 1963876). Further: nearly all actives have a fitted effect of over 35% in size. The method in brief: (§1)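 Each medium arm—HPLM with 10% dialyzed FBS, or RPMI1640 with 5 mM glucose and 10% untreated or dialyzed FBS—was screened against an 11-point, 3-fold compound titration for 48 h at 37 °C, with CellTiter-Glo luminescence as endpoint.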

Test [2] can be described thus: Quantitative highthroughput screen to assess conditional lethalithy of NOMO1 cells grown in RPMI1640 with dialyzed fetal bovine serum (RPMI+ds) (AID 1963877). Further: nearly all actives have a fitted effect of over 30% in size. On viability: series mostly up to about 46 µM. The method in brief:
as §1

Test [3] in a line: Quantitative highthroughput screen to assess conditional lethalithy of NOMO1 cells grown in Human Plasma-Like Medium with dialyzed fetal bovine serum (HPLM+ds) (AID 1963878). Further: nearly all actives have a fitted effect of over 35% in size. The method in brief: as §1
Test [4] is described as follows: Quantitative highthroughput screen to assess conditional lethalithy of P12 Ichikawa cells grown in Human Plasma-Like Medium with dialyzed fetal bovine serum (HPLM+ds) (AID 1963879). Further: nearly all actives have a fitted effect of over 35% in size. On viability: series mostly up to about 46 µM. The following applies: Potency: viability. The method in brief: as §1
Test [5] can be described thus: Quantitative highthroughput screen to assess conditional lethalithy of P12 Ichikawa cells grown in RPMI1640 with dialyzed fetal bovine serum (RPMI+ds) (AID 1963880). Further: nearly all actives have a fitted effect of over 35% in size. As to conditions: Potency: P12-Ichikawa viability. The method in brief:
as §1

Test [6] is described as follows: Quantitative highthroughput screen to assess conditional lethalithy of P12 Ichikawa cells grown in RPMI1640 with untreated serum (RPMI+s) (AID 1963881). Further: nearly all actives have a fitted effect of over 35% in size. On viability: series mostly up to about 46 µM. The following applies: Potency: viability. The method in brief: as §1
Test [7] is described as follows: Quantitative highthroughput screen to assess conditional lethalithy of SEM cells grown in Human Plasma-Like Medium with dialyzed fetal bovine serum (HPLM+ds) (AID 1963882). Further: nearly all actives have a fitted effect of over 35% in size. On viability: series mostly up to about 46 µM. The method in brief: as §1
The nature of test [8]: Quantitative highthroughput screen to assess conditional lethalithy of SEM cells grown in RPMI1640 with unreated serum (RPMI+s) (AID 1963883). Further: nearly all actives have a fitted effect of over 35% in size. The method in brief: as §1
A short description of test [9]: Quantitative highthroughput screen to assess conditional lethalithy of SEM cells grown in RPMI1640 with dialyzed fetal bovine serum (RPMI+ds) (AID 1963884). Further: nearly all actives have a fitted effect of over 35% in size. On viability: series mostly up to about 46 µM. The method in brief:
as §1
Potency means the concentration at half of the fitted maximal effect.

Take `O=C1Nc2ccc(I)cc2C1=Cc1cc(Br)c(O)c(Br)c1`: the Potency result in test [1], in test [2], in test [3], in test [4], in test [5] and in test [6] was “inactive” throughout. The Potency entry in test [7] was “inactive”. For the same molecule, the values for the Potency in test [8] and in test [9] were 16600 nM (active) and 18700 nM (active), respectively.
As for `CC=C1NC(=O)[C@H]2CSSCCC=C[C@H](CC(=O)N[C@H](C(C)C)C(=O)N2)OC(=O)[C@H](C(C)C)NC1=O`, the Potency in test [1] is 41.8 nM (active); in test [2], 52.6 nM (active); in [3], 37.2 nM (active); in test [4], 37.2 nM (active); in test [5], 37.2 nM (active); in test [6], 37.2 nM (active). Further, the Potency is 37.2 nM (active) in [7], 29.6 nM (active) in test [8] and 37.2 nM (active) in [9].
As to `O=C(C[C@@H]1CC=CCCC(=O)O[C@H](c2ccccc2)CNC1=O)NCc1ccc(Cl)cc1`, the Potency entry in test [1], in test [2], in [3], in test [4], in test [5] and in test [6] was “inactive” each time. Also, the Potency entry in [7], in test [8] and in test [9] was “inactive” each time.
In the case of `O=C(C=CC#Cc1cccc(NS(=O)(=O)c2ccccc2)c1)NO`, the Potency in test [1] is 3720 nM (active); in test [2], 3320 nM (active); in test [3] it was 3320 nM (active); in test [4] it was 2350 nM (active); in [5], 2090 nM (active); in test [6], 2090 nM (active). Moreover, the Potency in test [7] was 2640 nM (active); in test [8], 2960 nM (active); in [9], 2350 nM (active).
Take `C[C@@H]1CCN(C(=O)CC#N)C[C@H]1N(C)c1ncnc2[nH]ccc12`: the Potency result in [1], in [2], in test [3], in test [4], in test [5] and in test [6] was “inactive” in each case. For the same molecule, the Potency result in test [7], in [8] and in [9] was “inactive” each time.
For `CC(NCc1ccc2c(c1)nc(NC(=O)c1ccc(-c3cn[nH]c3)s1)n2CC(C)(C)O)C(C)(C)C` (configuration not stated), the Potency in [1] was 2640 nM (active); in [2], 2640 nM (active); in test [3], 1480 nM (active); in [4], 2350 nM (active); in test [5] it was 2640 nM (active); in [6], 2640 nM (active). Moreover, the Potency was 26.4 nM (active) in test [7], 41.8 nM (active) in [8] and 18.7 nM (active) in test [9].
As for `Cc1cccc(C#Cc2ccccc2)n1`, the Potency result in [1], in [2], in test [3], in test [4], in test [5] and in test [6] was “inactive” each time. The Potency entry in [7] and in test [8] was “inactive” each time. Besides, the Potency in test [9] is 13200 nM (active).
As for `C=C1C(=O)O[C@H]2[C@@H]1CCC(C)=CCC[C@@]1(C)O[C@@H]21`, the Potency in test [1] is 4690 nM (active); in test [2], 5900 nM (active); in test [3] it was 2350 nM (active); in test [4], 2350 nM (active); in [5], 2350 nM (active); in [6] it was 2640 nM (active). The Potency was 1320 nM (active) in [7], 833 nM (active) in test [8] and 1480 nM (active) in test [9].
As to `OC(CN1CCN(c2cccc(Cl)c2)CC1)C(c1ccccc1)c1ccccc1` (configuration not stated), the Potency in [1] was 935 nM (active); in test [2] it was 1050 nM (active); in test [3], 148 nM (active); in [4], 132 nM (active); in test [5], 743 nM (active); in test [6], 935 nM (active). Also, the Potency was 833 nM (active) in test [7], 148 nM (active) in test [8] and 166 nM (active) in [9].
Turning to `C[C@H](CCC(=O)O)[C@H]1CC[C@H]2[C@H]3[C@@H](CC[C@]12C)[C@@]1(C)CC[C@@H](O)C[C@H]1C[C@@H]3O`, the Potency result in test [1], in [2], in test [3], in test [4], in [5] and in [6] was “inactive” throughout. Besides, the Potency entry in [7] and in test [8] was “inactive” each time.
Consider `O=C1NC(=O)C(=Cc2ccc3nccc(-c4ccncc4)c3c2)S1`, for which the Potency in [1] is 2640 nM (active); in test [2], 1320 nM (active); in [3], 662 nM (active); in test [4] it was 7430 nM (active); in test [5], 1870 nM (active); in [6], 1870 nM (active). The Potency is 935 nM (active) in test [7], 935 nM (active) in test [8] and 833 nM (active) in test [9].
Regarding `CN[C@@H]1[C@@H](O)[C@@H](O[C@@H]2[C@@H](O)[C@H](O[C@H]3O[C@H](CN)[C@@H](O)[C@H](O)[C@@H]3O)[C@@H](N)C[C@@H]2NC(=O)[C@@H](O)CN)OC[C@]1(C)O`, the Potency entry in [1], in test [2], in test [3], in [4], in [5] and in test [6] was “inactive” throughout. The Potency entry in test [7], in test [8] and in [9] was “inactive” in each case.
For the molecule `CCCCCOC(=O)Nc1nc(=O)n([C@@H]2O[C@H](C)[C@@H](O)C2O)cc1F` (some centres not stated), the Potency entry in [1], in test [2], in test [3], in [4], in test [5] and in test [6] was “inactive” in each case. Further, the Potency entry in [7], in test [8] and in [9] was “inactive” each time.
In the case of `CN[C@@H]1C[C@H]2O[C@@](C)([C@H]1OC)n1c3ccccc3c3c4c(c5c6ccccc6n2c5c31)C(=O)N[C@H]4O`, the Potency in [1] was 833 nM (active); in [2], 1050 nM (active); in test [3] it was 590 nM (active); in [4], 743 nM (active); in test [5] it was 590 nM (active); in test [6] it was 418 nM (active). Moreover, the Potency was 332 nM (active) in test [7], 332 nM (active) in [8] and 526 nM (active) in [9].
On to `Cc1ccc([N+](=O)[O-])cc1S(=O)(=O)N(C)N=Cc1cnc2ccc(Br)cn12`, for which the Potency in [1] was 93.5 nM (active); in test [2] it was 105 nM (active); in [3], 52.6 nM (active); in [4], 166 nM (active); in [5], 132 nM (active); in [6] it was 132 nM (active). Besides, the Potency is 59 nM (active) in [7], 66.2 nM (active) in [8] and 83.3 nM (active) in test [9].
Consider `CO[C@H]1C=CC=C(C)C(=O)NC2=CC(=O)C(NCCN(C)C)=C(C[C@@H](C)C[C@H](OC)[C@@H](O)[C@@H](C)C=C(C)[C@@H]1OC(N)=O)C2=O`, for which the Potency in test [1] is 743 nM (active); in test [2] it was 662 nM (active); in test [3] it was 662 nM (active); in test [4] it was 4690 nM (active); in [5], 935 nM (active); in test [6], 743 nM (active). Further, the Potency in test [7] was 166 nM (active); in test [8], 148 nM (active); in [9] it was 118 nM (active).
As to `CC[C@H]1OC(=O)[C@H](C)C(=O)[C@H](C)[C@@H](O[C@H]2O[C@H](C)C[C@H](N(C)C)[C@@H]2O)[C@](C)(OC)C[C@@H](C)C(=O)[C@H](C)[C@H]2N(CCCCn3cnc(-c4cccnc4)c3)C(=O)O[C@]12C`, the Potency result in [1], in test [2], in test [3], in [4], in [5] and in test [6] was “inactive” in each case. Further, the Potency result in [7], in test [8] and in test [9] was “inactive” each time.
